17 compounds from PubChem BioAssay AID493201 (National Center for Advancing Translational Sciences (NCATS), 2011) can be followed below.

Records with an inconclusive call do not appear. Where a call stands in place of a potency, no number is given. Calls of active or inactive are those of the source. Calls come from the whole dose curve; as a rule, active = well fitted activation curve with a large enough effect; inconclusive = small, poorly fitted or top-dose-only effect; inactive = no such curve, though single readings can be large or run the other way.
Potency is the fitted concentration of half-maximal effect.

This experiment is described as follows: qHTS Assay for Identifying a Potential Treatment of Ataxia-Telangiectasia: Secondary assay (no NCS) hit validation.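 Note: phosphorylated KAP1 signal as a proxy for ATM-like kinase activity.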 Particulars: A-T patient fibroblasts, AlphaLISA, no DNA damage added, 90 min; series mostly up to 76.9 µM. The method in brief: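 hTERT-immortalized A-T patient fibroblasts (F2112), 500 cells/well, exposed to compounds at up to 76.7 uM final without NCS at 37C. KAP-1 phosphorylation measured by AlphaLISA after lysis and 6 h detection at 25C.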
In general terms: Quantitative high-throughput screening tests each substance at several concentrations.
As for `CC(C)(CO)NC(=O)c1ccc2c(c1)C(=O)c1ccccc1-2`, the Potency entry is “inactive”.
For `C(=N\Nc1ccccn1)/c1c[nH]c2ccccc12`, the Potency entry is “inactive”.
Regarding `CC(C)(C=O)C1=CC(=O)c2ccccc2C1=O`, the Potency is 51.9 µM (active).
As to `Nc1ccc2ncccc2c1`, the Potency result was “inactive”.
To `COc1ccc(C(=O)/C=C/C(=O)N(CC(=O)NC2CCCCC2)Cc2ccccc2)c(O)c1` belongs “inactive”; to `CCOC(=O)CN(C(=O)CSc1nnc(COc2ccc(OC)cc2)n1CC)c1ccccc1`, “inactive”; to `CC1C(c2ccccc2)N(C)C(c2ccccc2)CC1(O)c1ccccc1` (configuration not stated), 13 µM (active).
On to `O=C(N/N=C/c1ccncc1)c1ccc(COc2cccc3cccnc23)cc1`, for which the Potency result is “inactive”.
Take `O=C(OCCc1cc2ccccc2c(=O)o1)c1cccc(Br)c1`: the Potency result is “inactive”.
As for `Cc1ccc(C)c(-n2c(SCC(=O)NC(C(=O)O)C(C)C)nnc2-c2cccc(Cl)c2)c1` (configuration not stated), the Potency is 46.3 µM (active).
In the case of `Cc1cc2c(c(=O)o1)C(CCC1CCCCC1)C(C#N)=C(N)O2` (configuration not stated), the Potency result was “inactive”.
Consider `COc1ccc(-n2c(C)cc(=O)[nH]c2=O)cc1`, for which the Potency result is “inactive”.
To `CC(=O)Nc1ccc(NC(=O)CSc2nnnn2-c2ccc(F)cc2)cc1` belongs “inactive”; to `COc1ccc(N(C)S(=O)(=O)c2cccc(C(=O)OCC(=O)NCc3ccccc3OC)c2)cc1`, “inactive”.
To `COc1ccc(C2NC(=S)NC3=C2N2CCC3CC2)cc1` (configuration not stated) belongs 1.16 µM (active); to `O=C(C(c1ccccc1)c1ccccc1)N1CC[C@@]2(O)CCCC[C@H]2C1`, “inactive”; to `O=C1/C(=C/c2ccc(N3CCOCC3)o2)SC(=Nc2ccccc2)N1CCc1c[nH]c2ccccc12`, “inactive”.
